Results filed as inconclusive are left out. Activity calls are given as the source filed them. The calls were made as follows: active = hit-call score of the fitted dose curve at least 0.9, where 1 is the maximum; inconclusive = response in the unintended direction; inactive = score below 0.9.
molecular target: human RAR-related Orphan Receptor beta (RORb), RORB (gene 6096) (UniProt Q92753); assay: ATG_RORb_TRANS: Attagene TRANS-FACTORIAL HepG2 Assay for human RAR-related Orphan Receptor beta (RORb) (AID 2283010)
Method: ATG_TRANS is a cell-based, multiplexed-readout assay that uses HepG2, a human liver cell line, with measurements taken at 24 hours after chemical dosing in a 24-well plate.ATG_RORb_TRANS is one of 30 assay component(s) measured or calculated from the ATG_TRANS assay. It is designed to make measurements of mRNA induction, a form of inducible reporter, as detected with fluorescence intensity signals by Reverse transcription polymerase chain reaction (RT-PCR) and Capillary electrophoresis technology.Data from the assay component ATG_RORb_TRANS was analyzed into 1 assay endpoint. This assay endpoint, ATG_RORb_TRANS, was analyzed in the positive analysis fitting direction relative to DMSO as the negative control and baseline of activity. Using a type of inducible reporter, measures of mRNA for gain-of-signal activity can be used to understand the reporter gene at the transcription factor-level as they relate to the gene RORB. Furthermore, this assay endpoint can be referred to as a primary readout, because this assay has produced multiple assay endpoints where this one serves a reporter gene function. To generalize the intended target to other relatable targets, this assay endpoint is annotated to the nuclear receptor intended target family, where the subfamily is orphan.
Human liver HepG2 cells are transiently transfected with multiple reporter transcription units (MRTUs) in 6-well plates using FuGene 6 reagent (Roche; 3 ml FuGene/1 mg DNA). The MRTU constructs are regulated by a cis-regulating element (promoter). […] A major difference between the CIS and TRANS system is that in CIS activities of endogenous TFs are measured, whereas the TRANS assay evaluates changes in activities of exogenous, chimeric NR-Gal4 proteins. […] At the end of 24 hour incubation, total RNA was isolated using TriZol reagent (Invitrogen). The isolated RNA is then reverse-transcribed using oligo(dT) primer and Mo-MLV reverse transcriptase (Invitrogen) with DNAse I (Ambion) treatment for 30 min. The one-tenth of the produced cDNA was amplified by PCR using Taq DNA polymerase (Invitrogen) and two reporter sequence-specific primers. The PCR products were fluorescently labeled by primer extension with 6-arboxyfluorescein (6-FAM) 5'-labeled reporter sequence-specific primer (2 min at 95 C, 20 s at 68 C and 10 min at 72 C) and these products were digested with 5U of HpaI (New England Biolabs) for 2h at 37 C. The fragments were purified using Qiaquick PCR columns (Qiagen), analyzed on an ABI 3130xL genetic analyzer (Applied Biosystems) with peak positions identified by using a set of X-rhodamine (ROX)-labeled MapMarker1000 molecular weight standards (BioVentures). The raw capillary electrophoresis data was processed using Attagraph software (Attagene).

human RAR-related Orphan Receptor beta (RORb), RORB (gene 6096), sequence (Q92753 whole entry, looked up): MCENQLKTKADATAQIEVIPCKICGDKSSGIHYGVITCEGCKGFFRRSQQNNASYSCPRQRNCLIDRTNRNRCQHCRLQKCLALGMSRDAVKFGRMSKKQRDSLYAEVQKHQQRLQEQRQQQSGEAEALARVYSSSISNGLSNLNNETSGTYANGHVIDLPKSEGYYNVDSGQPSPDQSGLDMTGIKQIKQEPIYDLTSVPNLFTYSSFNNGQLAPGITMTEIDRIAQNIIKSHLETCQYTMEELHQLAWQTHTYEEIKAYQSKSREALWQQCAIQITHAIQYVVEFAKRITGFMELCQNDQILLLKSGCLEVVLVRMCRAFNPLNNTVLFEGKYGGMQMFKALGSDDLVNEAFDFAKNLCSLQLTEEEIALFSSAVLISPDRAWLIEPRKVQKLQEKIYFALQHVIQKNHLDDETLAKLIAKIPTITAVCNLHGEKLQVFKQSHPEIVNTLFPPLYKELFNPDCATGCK

outcome, inactive:
CCCCCCCCCCc1ccccc1
CCCCC(CC)COC(=O)c1ccccc1 (stereo not given)
C=CC(=O)NC(C)(C)CS(=O)(=O)O
CCCCCCCCCCCCCCCCCC#N
CCC(CC)C(=O)O
CCCCCCCCCCOC(C)=O
Cc1cccc(N)n1
CCCCCC/C=C/C=O
CC(C)CCCC(C)CC=O (stereo not given)
c1ccc2c(c1)ccc1cc3c(ccc4ccccc43)cc12
O=C(c1ccccc1)c1ccc(O)c(O)c1O
FC(F)(F)C(=NOCC1OCCO1)c1ccc(Cl)cc1
NCCCN1CCN(CCCN)CC1
Cc1ccc(N/N=c2\c(=O)cc/c(=N/Nc3ccc(S(=O)(=O)O)cc3)c2=O)c(C)c1
O=C1CCCC(=O)O1
OCCc1ccncc1
CCC(C)C=O (stereo not given)
C=CCOc1c(Br)cc(Br)cc1Br
CC(=O)Oc1ccc(C)cc1
CCOC(=O)CC(C(C)=O)C(C)=O
Cc1cnc(NC(=O)C2=C(O)c3ccccc3S(=O)(=O)N2C)s1
C=CC=CC=CCCCCC
COC(=O)c1sccc1S(N)(=O)=O
CC(=O)[C@H]1[C@H](C#N)C[C@H]2[C@@H]3CC=C4C[C@@H](O)CC[C@]4(C)[C@H]3CC[C@@]21C
O=C1CCCCCCCCCCCCCCCO1
COC(=O)/C=C/C(C)=C\C=C\C(C)=C\C=C\C=C(C)\C=C\C=C(C)\C=C\C(=O)O
CC(C)c1ccc2cc(C(C)C)ccc2c1
C/C=C\C/C=C/CCCCCCCCOC(C)=O
CC(=O)OCC(C)OC(C)=O (stereo not given)
CCCCCCOC(=O)C(C)CC (stereo not given)
CCCCCCCOC(=O)CCC
CC(=O)Nc1nnc(S(N)(=O)=O)s1
c1c[nH]cn1
O=C1c2ccccc2C(=O)C1c1nc2ccccc2c(Br)c1O
CC(C)c1ccc(C=O)cc1
C=C1C2CCC(C2)C1(C)C (stereo not given)
C[C@]12C=CC(=O)C=C1CC[C@@H]1[C@@H]2[C@@H](O)C[C@@]2(C)[C@H]1CC[C@]2(O)C(=O)CO
Cn1c(=O)[nH]c2ncn(C)c2c1=O
CC(C)CCCCCOC(=O)CCS
CC(C)C1=CC2=CC[C@@H]3[C@](C)(CCC[C@@]3(C)C(=O)O)[C@H]2CC1
